This is a sample that favours compounds with a hit; in the whole collection about 0.9% have one here.
Mtb bLac sens – beta-lactam sensitization of Mtb H37Rv. AID 434955. 0.27% of 330,000 active. M. tuberculosis H37Rv growth with meropenem, percent inhibition. inhibition, % at 25 µM; call rule not given here;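 also: growth measured after seven days incubation then overnight dye step; 0% = bacteria only wells and 100% = bacteria with antibiotic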
Mtb BioA inh – BioA (M. tuberculosis) enzyme inhibition; purified M. tuberculosis BioA enzyme, plate reader; inhibition, % at 9.99 µM; 0.096% of 360,000 active; in the data active = inhibition above about 40%; inconclusive = no clear call, values can overlap the other calls
RN4220 kill – S. aureus RN4220 growth inhibition; OD600, 16 h; inhibition, % (test concentration not listed); 0.33% of 330,000 active; AID 1259311; in the data active = inhibition above about 85%;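 also: plate controls were untreated cells for no effect and reference antibiotic for full effect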
Sa ugtP lethal – compounds lethal to S. aureus RN4220 ugtP deletion mutant | OD600 growth, 16 h | growth inhibition, % (test concentration not listed) | 0.54% of 330,000 active; in the data active = growth inhibition above about 68%;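 also: plate controls were untreated wells for no effect and antibiotic for full effect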
PfHsp40 rescue – rescue of PfHsp40-mediated yeast toxicity; S. cerevisiae expressing PfHsp40, growth rescue, ATP luminescence; growth rescue, % at 12.5 µM; 0.68% of 340,000 active; in the data active = growth rescue above about 28%, passing the limit was not always enough; inconclusive = no clear call, values can overlap the other calls;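 also: yeast W303a lacking pdr1 and pdr3 grown in galactose medium; growth measured after three days at 30 °C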
Starred values were filed as active, the others as inactive; ? = inconclusive; / = no result shown.

SMILES	Mtb bLac sens	Mtb BioA inh	RN4220 kill	Sa ugtP lethal	PfHsp40 rescue
CCCNC1=C(N(C(C)=O)c2cccc(F)c2)C(=O)c2ccccc2C1=O	99	2	22	20	49*
CCNC(=S)Nc1cc(-c2ccc(Cl)cc2)[nH]n1	5	/	10	10	122*
COc1cc(NC(=O)COC(=O)CNC(=O)c2ccc(C)cc2)c(C)cc1[N+](=O)[O-]	3	/	1	1	86*
CCOc1ccccc1NC(=S)NC(=O)c1ccco1	/	-1	9	9	75*
CC(C)=CC1CC(C)C2CCC(C)c3c(O)c(O)c(C)c1c32 (stereo not given)	/	/	-2	10	/
Cc1ccc(C(=O)N2CCCC(C(=O)c3ccc(Cl)cc3C)C2)cn1 (stereo not given)	-5	2	1	2	1
O=C(NCCCn1ccnc1)Nc1ccc(Cl)cc1	?	/	7	8	-1
CC1CCN(C(=O)c2[nH]cnc2C(=O)NC(Cc2ccccc2)C(=O)OC(C)(C)C)CC1 (stereo not given)	/	/	5	2	/
CC=CC=CC(=O)N1CC2(CC(c3cccc(NC(=O)C(C)=CC)c3)=NO2)CC1C(N)=O (stereo not given)	/	/	8	-13	/
CCCCCc1ccc(OCCOCCn2c[n+](C)c3ccccc32)c(CCCCC)c1	/	/	100*	101*	55*
COc1ccc(/C=N/Nc2cc(C)nc(-n3nc(C)cc3C)n2)cc1	96	/	/	/	272*
CCC(C)C(C(=O)N1CCNCC1)n1cc(C(N)Cc2ccc(O)cc2)nn1 (stereo not given)	/	/	4	-4	/
CC(=O)n1cc(C2C=C(C(=O)O)OC(OCCCCO)C2)c2ccccc21 (stereo not given)	/	/	3	-1	/
O=C1C2CC3CCC2(O3)C2OCCCN12 (stereo not given)	/	/	1	-12	/
O=C(N[C@@H](Cc1ccccc1)C(=O)CCl)OCc1ccccc1	/	1	/	/	320*
CC(C)N1CCN(c2ccc(OC[C@H]3CO[C@](Cn4cncn4)(c4ccc(Cl)cc4Cl)O3)cc2)CC1	70	-2	/	/	222*
CCOC(=O)c1cc2c(C(F)(F)F)cc(-c3ccccc3)nc2o1	-1	/	-2	5	1
Cc1cc(Nc2cccc(Cl)c2)nc(-c2ccccc2O)n1	6	-1	-14	24	1
O=S(=O)(c1cccc(C(F)(F)F)c1)N1CCC(O)(c2cccnc2)CC1	-17	5	6	8	-1
CCN1/C(=C/c2ccc3ccccc3[n+]2CC)C=Cc2ccccc21	102	29	/	/	166*
CCC(=O)NC(c1ccc(C)cc1)c1cc([N+](=O)[O-])c2cccnc2c1O (stereo not given)	8	-3	94*	95*	-1
C#CCOCCOCCOCCNc1nc(N2CCN(C(=O)C(CCCCN)n3cc(C(N)CC(N)=O)nn3)CC2)nc(N2CCN(C(=O)C(CC(N)=O)n3cc(C(N)C(C)CC)nn3)CC2)n1 (stereo not given)	/	/	7	-5	/
COc1ccc(C2C=CCN(C(=O)OCc3ccccc3)CC(=O)N2Cc2ccc(F)cc2)cc1 (stereo not given)	/	/	11	10	/
Cc1nn(C)c(C(=O)N/N=C/c2ccncc2)c1Cl	?	7	/	/	0
O=C(NC(=S)Nc1ccc(Oc2ccccc2)cc1)c1ccc(Cl)cc1	99	0	-7	98*	-1
SMILES	Mtb bLac sens	Mtb BioA inh	RN4220 kill	Sa ugtP lethal	PfHsp40 rescue
CCn1cc(/C=N\NC(=O)c2ccc3c(c2)c(C)c(C)n3Cc2ccccc2)c(C)n1	64	0	/	/	72*
COc1ccc(C=NNC(=O)c2ccc(Cn3cc([N+](=O)[O-])cn3)o2)c(OC)c1C	/	/	1	4	/
Cc1ccccc1NC(=O)CSc1ccc(-c2ccccn2)nn1	94	0	2	12	381*
CCOC(=O)C1=C(c2ccccc2)c2ccccc2OC1C(=O)OCC (stereo not given)	/	-1	4	89*	0
O=C(Nc1ccc(Br)c(C(F)(F)F)c1)c1ccccc1	17	/	1	-23	644*
Cc1ccc(C(=O)Cc2ccccc2)c(O)c1	/	-1	3	6	-2
Cc1n[nH]c(C)c1N1C(=O)c2cccc3cc(Br)cc(c23)C1=O	7	58*	-1	-5	-1
O=c1cc(-c2ccccc2Cl)oc2c([N+](=O)[O-])c(O)cc(O)c12	2	3	87*	91*	2
CC(C)(C)c1cc(C(=O)NN=Cc2ccccc2O)n(-c2ccccc2)n1	/	/	68	100*	/
Cc1c(C(=O)NCCSCc2ccc(F)cc2)cnn1-c1ccc(Cl)cc1	5	2	-4	7	43*
O=C(COC(=O)c1ccc([N+](=O)[O-])o1)NCCCc1ccccc1	89	2	9	8	45*
COc1ccc(C2C3C(=O)N(C(C)(C)C)C(=O)C3[C@]3(Cc4ccc(Cl)cc4)C(=O)N(c4ccc(C)cc4)C(=O)N23)cc1 (stereo not given in full)	/	/	-4	-5	/
CC1CN(C(C)CO)C(=O)c2cccc(NC(=O)CCCCCC(=O)Nc3ccccc3N)c2OC1CN(C)Cc1ccncc1 (stereo not given)	/	/	4	-5	/
CC(=O)Nc1cc(C(C)(C)C)c(O)c(C(C)(C)C)c1	5	/	7	-17	0
COc1ccc(CCn2c(C3CCCCC3)nc3c(c(=O)c4ccccc4n3C)c2=O)cc1	82	11	-3	-4	/
CN=Cc1sc2ccccc2c1O	11	-2	0	2	-1
CCCC(=O)NC(c1ccc(OC)cc1)c1c(O)ccc2ccccc12 (stereo not given)	-3	-2	1	10	-1
COc1ccc(/C=C2/SC(=S)N(NS(=O)(=O)c3ccc(C)cc3)C2=O)cc1	9	2	64	82*	0
Oc1ccc(Cl)cc1Cc1cc(Cl)ccc1O	2	4	94*	86*	234*
O=[N+]([O-])c1ccc(O)c(-c2nc(-c3ccccc3)c(-c3cccs3)[nH]2)c1	91	1	87*	85*	0
CCn1cc(C(=O)O)c(=O)c2cc(F)c(N3CCN(C(=O)Nc4ccccc4)CC3)cc21	94	/	86	96*	0
Cc1c(NC(=S)NN=C/C=C/c2ccc([N+](=O)[O-])cc2)c(=O)n(-c2ccccc2)n1C	/	/	1	88*	/
CCC1C(OC(=O)NCc2ccccc2)CC2CCN3C(=O)CCCC1C23 (stereo not given)	/	/	4	7	/
O=C(O)c1ccc(C=NNc2nc3ccccc3[nH]2)cc1	/	/	5	1	/
Cc1cc(C)c(C)c(OCCCOc2cccc3cccnc23)c1	78	/	-1	58	93*
SMILES	Mtb bLac sens	Mtb BioA inh	RN4220 kill	Sa ugtP lethal	PfHsp40 rescue
Cc1nnc(N/N=C/c2cccc(OCc3ccc(Cl)c(Cl)c3)c2)n1N	100	0	/	/	38*
C=CCCC(Cc1ccc(F)cc1)C(=O)OC(CNC(=O)C(CC=C)CC(=O)N(CCO)Cc1ccccc1)c1ccccc1 (stereo not given)	/	/	-5	2	/
CCN(CC)S(=O)(=O)c1ccc(C(=O)Oc2coc(CSc3nc(C)cc(C)n3)cc2=O)cc1	2	/	0	10	72*
COC(=O)CCC(=O)NC(=S)Nc1ccc(S(=O)(=O)Nc2cc(C)on2)cc1	-10	1	5	13	-1
O=C(Nc1ccc(F)cc1)Nc1ccc(S(=O)(=O)N2CCCC2)cc1	-2	3	1	-12	0
CCCCNc1c(-c2ccc(OC)c(Sc3ccc(OC)cc3)c2)nc2cnccn12	60	-1	-1	13	0
O=C(O)Cn1cc2c(n1)CCCCC2	-10	0	5	2	30*
C=CCOC(=O)C(=O)C=Cc1c(C)n(C)n(-c2ccccc2)c1=O	/	/	3	-1	/

Screens (PubChem)
